HT1080NT lethal = kills 2HG-producing HT-1080-NT fibrosarcoma cells; HT-1080-NT fibrosarcoma viability, CellTiter-Glo ATP luminescence, 48 h; hit rate 1.6% among 360,000; Potency, µM (doses to about 46.1 µM), without a hit: at the top dose activity, negative = less viability, usual class: cytotoxic;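 also: NT is the 2HG producing partner of a matched IDH1 knockdown line; potency is read from the fitted curve at half-maximal effect; 0% = DMSO-treated cells and -100% = media-only wells without cells; nearly all actives have a fitted effect of over 55% in size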
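Compounds were tested in concentration-response format on HT-1080-NT cells for 48 hours at 37 degrees C. Cell viability came from CellTiter-Glo luminescence; curves were classified by r2, response magnitude and activity.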
IL-1B inflam inh = blocks inflammasome-driven IL-1 beta release. AID 743279. activity change, % at 57.5 µM. THP-1 LPS/ATP IL-1B secretion, AlphaLISA, 16 h; hits give low values. hit rate 4.7% among 360,000; in the data active = activity change below about -50%; inconclusive = mostly about -30% to -49%
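Secreted IL-1B measured by AlphaLISA bead assay after 16 h compound exposure of THP-1 cells; compounds (final up to 57.5 uM) added 1 h before LPS (250 ng/mL) and ATP (1.25 mM) stimulation; lower signal means less secretion.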
TDP1 cell noCPT = qHTS for Inhibitors of human tyrosyl-DNA phosphodiesterase 1 (TDP1): qHTS in cells in absence of CPT | DT40 Tdp1-/- hTDP1 cells, no CPT, ATP luminescence, 48 h | Potency, µM (doses to about 46.2 µM), for inactives: top-dose activity change, negative = growth inhibition, actives largely listed as inhibitors | hit rate 15% among 420,000; also: potency is read from the fitted curve at half-maximal effect; nearly all actives have a fitted effect of over 55% in size
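Cells were dispensed at 400 per well, compounds added by pin tool, plates incubated ≥48 hr at 37 °C, then CellTiter-Glo added for 30 min at room temperature before luminescence reading. Line: DT40 Tdp1-/- complemented with hTDP1; camptothecin omitted.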
TDP1 cell CPT = growth inhibition of DT40 Tdp1-/-;hTDP1 cells with camptothecin (screen for TDP1 inhibitors); chicken DT40 Tdp1-/-;hTDP1 cells + 20 nM CPT, ATP luminescence, 48 h; Potency, µM (highest dose often 46.2 µM), inactives show top-dose activity change, negative = growth inhibition, hits mostly inhibitors; hit rate 12% among 420,000; also: potency is read from the fitted curve at half-maximal effect; nearly all actives have a fitted effect of over 55% in size
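Chicken DT40 Tdp1-/- cells complemented with human TDP1, 400 cells/well, exposed to compounds plus 20 nM camptothecin for at least 48 h at 37 C; viability read as ATP content by CellTiter-Glo luminescence.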
ELG1 DNA repair = ELG1-dependent DNA repair inhibition | HEK293T ELG1-luciferase reporter, luminescence, 16 h; DNA damage induced by 5-fluorouridine | Potency, µM (series often up to 46.1 µM), for inactives: top-dose activity change, negative = inhibition, most hits filed as inhibitors | hit rate 2.3% among 330,000; also: potency is read from the fitted curve at half-maximal effect; nearly all actives have a fitted effect of over 55% in size
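5-Fluorouridine DNA damage + compound/DMSO, 2,000 cells/well, 16 h, 37 °C/5% CO2. ONE-Glo, 30 min RT, luminescence. Readout = decrease in reporter signal.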
HT1080 IDH1KD tx = HT-1080 IDH1 knockdown cell toxicity (counter line); HT-1080 IDH1 knockdown viability, ATP luminescence, 48 h; Potency, µM (top dose mostly 46.1 µM), without a hit: top-dose activity, negative = toxicity, usual class: cytotoxic; hit rate 2% among 360,000; AID 686971;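 also: potency is read from the fitted curve at half-maximal effect; 0% = DMSO wells and -100% = cell-free medium wells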
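% activity derives from luminescence (CellTiter-Glo), normalised to DMSO and no-cell wells. HT-1080-IDH1KD cells, 750/well, had 48 h compound exposure at 37 °C.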
An asterisk follows results filed as active; [ ] = another dose, or the depositor's remark. Only some compounds are listed: those with a hit (about 19% of all), similar ones and a draw of the others. Unless noted, calls follow the shape of the dose curve; as a rule, active = well fitted curve in the direction sought with a large enough effect; inconclusive = small, poorly fitted or top-dose-only effect, or another doubt; inactive = no such curve, though single readings can be large; an effect the other way counts as inactive or inconclusive. Unless noted, % is scaled to controls: 0 for no effect and ±100 for the full control effect.

Screening CCN(CC)S(=O)(=O)c1cccc(NC(=O)CNC2CCCCCC2)c1 returned HT1080NT lethal 10%, IL-1B inflam inh -28, TDP1 cell noCPT inconclusive, TDP1 cell CPT inconclusive, ELG1 DNA repair -1% and HT1080 IDH1KD tx 6%.
For COc1ccc(N2CCN(CC(=O)c3ccccc3)CC2)cc1 the results were HT1080NT lethal 1%, IL-1B inflam inh 6, TDP1 cell noCPT inconclusive, TDP1 cell CPT inconclusive, ELG1 DNA repair 3% and HT1080 IDH1KD tx 18%.
`CCN(CC)S(=O)(=O)c1cccc(NC(=O)CCSc2ccc(Cl)cc2)c1` gave HT1080NT lethal -26%, IL-1B inflam inh 2, TDP1 cell noCPT 21µM*, TDP1 cell CPT 16µM*, ELG1 DNA repair inconclusive and HT1080 IDH1KD tx -25%.
Screening O=S(=O)(Nc1cc(S(=O)(=O)N2CCOCC2)ccc1NCC1CCCO1)c1ccc(F)cc1 (centres undefined) returned HT1080NT lethal -6%, IL-1B inflam inh -3, TDP1 cell noCPT inconclusive, TDP1 cell CPT -15%, ELG1 DNA repair 7% and HT1080 IDH1KD tx -2%.
`COc1cc2nc(SCC(=O)NCc3ccco3)n(Cc3ccc(Cl)cc3)c(=O)c2cc1OC` gave HT1080NT lethal 0%, IL-1B inflam inh 39, TDP1 cell noCPT -4%, TDP1 cell CPT inconclusive, ELG1 DNA repair -22% and HT1080 IDH1KD tx -1%.
For COC(=O)c1ccc(Oc2ccc(S(=O)(=O)N3CCCCC3)cc2N)cc1 the results were HT1080NT lethal inconclusive, IL-1B inflam inh 12, TDP1 cell noCPT 16µM*, TDP1 cell CPT inconclusive, ELG1 DNA repair 0% and HT1080 IDH1KD tx -15%.
Screening COc1ccc([C@H]2CC(=O)C=C(c3cccc(Br)c3)C2)cc1 returned HT1080NT lethal -5%, IL-1B inflam inh -18, TDP1 cell noCPT inconclusive, TDP1 cell CPT inconclusive, ELG1 DNA repair 2% and HT1080 IDH1KD tx -1%.
O=C1CC(c2ccc(O[C@@H]3OC(CO)[C@@H](O)C(O)C3O)cc2)Oc2cc(O)ccc21 (some centres undefined) was read as TDP1 cell noCPT -6%[9.04 µM] and TDP1 cell CPT 6%[9.04 µM].
For COc1cc(N)c(Cl)cc1C(=O)N[C@H]1CCN(CCCOc2ccc(F)cc2)C[C@@H]1OC the results were TDP1 cell noCPT 27µM* and TDP1 cell CPT -82%.
`CCCN(Cc1nnc(-c2ccccc2Cl)o1)C(=O)c1cc([N+](=O)[O-])cc([N+](=O)[O-])c1` gave HT1080NT lethal -15%, IL-1B inflam inh -8, TDP1 cell noCPT 6.5µM*, TDP1 cell CPT 6.5µM*, ELG1 DNA repair 17% and HT1080 IDH1KD tx -7%.
Screening COc1ccc(O)c(/C=N/NC(=O)c2c(C)nnn2-c2nonc2N)c1 returned HT1080NT lethal inconclusive, IL-1B inflam inh 38, TDP1 cell noCPT 8.2µM*, TDP1 cell CPT 18µM*, ELG1 DNA repair inconclusive and HT1080 IDH1KD tx inconclusive.
For CC1(C)COC(c2ccc(F)c([N+](=O)[O-])c2)=N1 the results were HT1080NT lethal inconclusive, IL-1B inflam inh -102*, TDP1 cell noCPT 16µM*, TDP1 cell CPT 16µM*, ELG1 DNA repair inconclusive and HT1080 IDH1KD tx inconclusive.
`COc1ccc(CCn2c(C)cc(C(=O)CN3C(=O)C(=O)N(Cc4ccco4)C3=O)c2C)cc1` gave HT1080NT lethal inconclusive, IL-1B inflam inh 52, TDP1 cell noCPT 9.2µM*, TDP1 cell CPT 13µM*, ELG1 DNA repair -23% and HT1080 IDH1KD tx inconclusive.
Screening COc1ccc(C)cc1NC(=O)C1CCN(C(=O)c2ccc(C(C)(C)C)cc2)CC1 returned HT1080NT lethal -19%, IL-1B inflam inh -16, TDP1 cell noCPT 18µM*, TDP1 cell CPT inconclusive, ELG1 DNA repair 18% and HT1080 IDH1KD tx -15%.

Screens as filed in PubChem.
